In PubChem BioAssay (EPA / NIEHS):
Calls of active or inactive are those of the source. Rule for the calls: active = hit-call score of the fitted dose curve at least 0.9, where 1 is the maximum; inactive = score below 0.9.

What follows are compounds tested on Forkhead box O3 (FOXO3), FOXO3 (gene 2309) (assay: LTEA_HepaRG_FOXO3: Life Technologies and Expression Analysis (LTEA) Assay for Forkhead box O3 (FOXO3) using HepaRG (AID 2283459)). Settings: mRNA level, 48 h; actives raise or lower the signal.
Method: LTEA_HepaRG is a cell based, multiplexed-readout assay that uses HepaRG, a human liver cell line, with measurements taken at 48 hours after chemical dosing on a 96-well plate.LTEA_HepaRG_FOXO3 is one of 102 assay component(s) measured in the LTEA HepaRG cell culture assay. It is a marker of Cell proliferation, survival, death.Data from the assay component LTEA_HepaRG_FOXO3 was analyzed into 1 endpoint. This assay endpoint, LTEA_HepaRG_FOXO3, was analyzed with bidirectional fitting relative to DMSO as the negative control and baseline of activity. Using a type of inducible reporter, measures of mRNA induction for gain or loss-of-signal activity can be used to understand regulation of transcription factor activity. To generalize the intended target to other relatable targets, this assay endpoint is annotated to the dna binding intended target family, where the subfamily is forkhead box protein.
A total of 1060 chemcials from the ToxCast library were tested in eight-point concentration-response experiments. Cell culture and cytotoxicity assays were conducted at Thermo Fisher Scientific's Custom Services facility (Madison, WI). A single lot of human HepaRG cells (Thermo Fisher Scientific, Frederick, MD) was used for the cell culture experiments. 96-well format collagen type I coated plates of human HepaRG cells were prepared using established methods. Briefly, cryopreserved HepaRG cells were thawed, plated at a density of approximately 100,000 cells/well in HepaRG Thaw, Plate, and General Purpose media (HPRG770, Thermo Fisher Scientific), and incubated for 48 hours. 0.5% DMSO was selected as vehicle control to balance the requisite need of DMSO in HepaRG cultures to maintain differentiation (for example, baseline metabolism, proportions of hepatocytes vs. cholangiocytes), while enabling further hepatic receptor pathway activation (for example, PXR and CAR) in response to chemical exposure. 48 hours after plating, the culture medium was replaced with HepaRG Serum-Free Incudtion Media. Cells were exposed to each test chemical in duplicate and maintained in CO2 incubators for another 48 hours. Chemical plates were thawed to room temperature and 200x concentrations of treatment groups were prepared. 8-point conentration-reponse curves were made with the highest exposure at 100 uM, followed by half-log dilutions, all in 0.5% DMSO. Each test plate contained variouse controls, induction positive controls (1mM phenobarbital), cytotoxicity positive controls ([…] aflatoxin B1), vehicle controls (0.5% DMSO), and total lysis controls (0.5% DMSO). Cell morphology images were taken using an Essen IncuCyte FLR automated microscope, with six 96-well plates imaged in about 24 minutes. Images were captured and exported and JPEG files. Spent culture media was transfered to black-well plates for the LDH assay, and remaining media was sorted at -80 C for later use. Cells were treated with RLT buffer and frozen until shipped for gene expression analysis. Total RNA was isolated from the cell suspension in 75 uL of Buffer RLT (Qiagen, Germantown, MD 20874) by Quintiles/Expression Analysis (Durham, NC) using a custom isolation procedure. Total RNA from each plate well was transferred to a preamplification plate. Fluidigm's 96.96 Dynamic ArrayTM (Fluidigm, Amsterdam, the Netherlands) technology was used for gene expression analyses by quantitative reverse transcription polymerase chain reaction (qRT-PCR, performed by Quintiles/Expression Analysis, Durham, NC)89. Standard TaqManTM Assays (Applied Biosystems/ThermoFisher Scientific, Foster City, CA) were used to assess the expression of 93 genes selected based on their selectivity and sensitivity to important hepatic receptors known to be modulated by environmental chemicals; importance in human hepatocyte functionality; and hepatotoxicity. […]

| SMILES | outcome | AC50 |
| --- | --- | --- |
| COC(=O)NC(=S)Nc1ccccc1NC(=S)NC(=O)OC | inactive | – |
| C=CCOC(=O)C(C)(C)OC(=O)c1cc(-n2c(=O)cc(C(F)(F)F)n(C)c2=O)ccc1Cl | inactive | – |
| CCCCOCN(C(=O)CCl)c1c(CC)cccc1CC | inactive | – |
| CC1(C)CON(Cc2ccccc2Cl)C1=O | inactive | – |
| CO/N=C(/C1=NOCCO1)c1ccccc1Oc1ncnc(Oc2ccccc2Cl)c1F | inactive | – |
| CS(=O)(=O)c1ccc(C(=O)C2C(=O)CCCC2=O)c([N+](=O)[O-])c1 | inactive | – |
| Cc1c(COC(=O)[C@@H]2[C@H](/C=C(\Cl)C(F)(F)F)C2(C)C)cccc1-c1ccccc1 | inactive | – |
| CCOc1nc(F)cc2nc(S(=O)(=O)Nc3c(Cl)cccc3Cl)nn12 | inactive | – |
| COc1cc(OC)nc(NC(=O)NS(=O)(=O)c2ncccc2OCC(F)(F)F)n1 | inactive | – |
| N#Cc1c(Cl)cccc1Cl | inactive | – |
| CC(C)(C)C(=O)C(Oc1ccc(Cl)cc1)n1cncn1 (stereo not given) | inactive | – |
| COc1cc(Cl)c(OC)cc1Cl | inactive | – |
| Nc1c(Cl)c(Cl)nc(C(=O)O)c1Cl | inactive | – |
| Cc1cc(C)nc(Nc2ccccc2)n1 | inactive | – |
| O=P(O)(O)CCCl | inactive | – |
| CC1(C)C(C(=O)OC(C#N)c2cccc(Oc3ccccc3)c2)C1(C)C (stereo not given) | inactive | – |
| CCNP(=S)(OC)O/C(C)=C/C(=O)OC(C)C (stereo not given) | inactive | – |
| N#Cc1c[nH]cc1-c1cccc2c1OC(F)(F)O2 | – | 12.3 µM (active) |
| COC(=O)N(C(=O)N1CO[C@@]2(C(=O)OC)Cc3cc(Cl)ccc3C2=N1)c1ccc(OC(F)(F)F)cc1 | inactive | – |
| Cn1c(-c2ccccc2)cc(-c2ccccc2)[n+]1C | – | 2.57 µM (active) |

| SMILES | outcome | AC50 |
| --- | --- | --- |
| COc1ccc(-c2ccccc2)cc1NNC(=O)OC(C)C | inactive | – |
| CCN(CC)c1nc(C)cc(OP(=S)(OC)OC)n1 | inactive | – |
| CC(C)=CC1C(C(=O)OCc2coc(Cc3ccccc3)c2)C1(C)C (stereo not given) | inactive | – |
| C=C(C)CN(CC)c1c([N+](=O)[O-])cc(C(F)(F)F)cc1[N+](=O)[O-] | inactive | – |
| Nc1c(Cl)c(F)nc(OCC(=O)O)c1Cl | inactive | – |
| CCOC(=O)C(C)OC(=O)c1cc(Oc2ccc(C(F)(F)F)cc2Cl)ccc1[N+](=O)[O-] (stereo not given) | inactive | – |
| CCCN(CC)CC1COC2(CCC(C(C)(C)C)CC2)O1 (stereo not given) | inactive | – |
| CCCC(=NOCC)C1=C(O)CC(CC(C)SCC)CC1=O (stereo not given) | inactive | – |
| COCC(=O)N(c1c(C)cccc1C)C(C)C(=O)OC (stereo not given) | inactive | – |
| CCOP(=O)(OCC)Oc1nc(Cl)c(Cl)cc1Cl | inactive | – |
| COC(=O)c1c(C(F)F)nc(C(F)(F)F)c(C2=NCCS2)c1CC(C)C | inactive | – |
| CNC(=O)Oc1cccc2ccccc12 | inactive | – |
| O=C(O)c1c(Cl)ccc2cc(Cl)cnc12 | inactive | – |
| CCNC(=O)NC(=O)C(C#N)=NOC | inactive | – |
| CC1(C)CCC(=Cc2ccc(Cl)cc2)C1(O)Cn1cncn1 (stereo not given) | inactive | – |
| CCCCC(C#N)(Cn1cncn1)c1ccc(Cl)cc1 (stereo not given) | inactive | – |
| CCN(CC)C(=O)C(C)Oc1cccc2ccccc12 (stereo not given) | inactive | – |
| Cc1cnc(C2=NC(C)(C(C)C)C(=O)N2)c(C(=O)O)c1 (stereo not given) | inactive | – |
| CC(C)Oc1cccc(NC(=O)c2ccccc2C(F)(F)F)c1 | inactive | – |
| Cc1ccc(N=CN(C)C=Nc2ccc(C)cc2C)c(C)c1 | inactive | – |
